# TRHR PAM: allosteric enhancers of human TRH receptor | enhancement, % at 2 µM | TRHR cells, fluo-8 calcium fluorescence, EC20 TRH enhancement | P34981 | actives 0.66% (n = 360,000) | AID 493056; in the data active = enhancement above about 30%; note: 0% is about no effect
# Target sequence (P34981 whole entry, looked up): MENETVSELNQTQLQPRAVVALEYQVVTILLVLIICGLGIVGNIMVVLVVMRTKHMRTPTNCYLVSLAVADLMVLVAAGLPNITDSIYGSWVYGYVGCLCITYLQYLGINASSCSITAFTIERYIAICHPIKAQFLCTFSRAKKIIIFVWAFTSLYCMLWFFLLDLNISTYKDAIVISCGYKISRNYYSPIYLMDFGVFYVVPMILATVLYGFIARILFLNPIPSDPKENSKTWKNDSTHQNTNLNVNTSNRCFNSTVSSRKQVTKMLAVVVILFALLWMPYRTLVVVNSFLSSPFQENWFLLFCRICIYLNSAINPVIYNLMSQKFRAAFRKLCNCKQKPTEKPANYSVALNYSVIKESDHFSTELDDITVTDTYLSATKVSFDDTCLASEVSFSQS
#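 TRHR-expressing cells loaded with fluo-8 calcium dye were read kinetically (ex 480/em 530) during compound addition, then stimulated with an EC20 of TRH (10 nM final). Enhancement of the Gq-mediated intracellular calcium response was scored.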
# D1 antagonist: blocks dopamine activation of the human D1 receptor | P21728 | actives 3.2% (n = 360,000) | AID 504652 | activity change, negative = inhibition, % at 10 µM | HEK293 TREx D1 cells, calcium flux, dopamine EC80; active compounds read low; in the data active = activity change below about -30%; note: % is set by controls: 0 for no effect and ±100 for the full control effect
#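 Allosteric or orthosteric antagonism assessed as attenuation of the calcium response to EC80 dopamine, added 180 s after compound, in induced HEK293 Trex D1 cells loaded with no-wash calcium dye.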
# D1 agonist: human D1 receptor agonism. P21728. HEK293 T-REx D1 cells, calcium flux, agonist mode. activation, % at 2 µM. actives 1% (n = 360,000); note: 0% is about no effect
#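 Inducible HEK293 T-REx D1 cells, force-coupled to calcium signalling, were plated at 4000 cells/well with tetracycline and held overnight at 30 C. After no-wash calcium dye loading, compound-evoked calcium rise over 180 s flagged agonists.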
# D1 potentiator: human D1 dopamine receptor positive modulation | HEK293 TREx D1 cells, calcium flux, dopamine EC20 potentiation | potentiation, % at 10 µM | actives 0.036% (n = 360,000) | P21728; in the data active = potentiation above about 30%; note: 0% is about no effect
# TRHR ag: TRH receptor (human) agonism | activation, % at 2 µM | P34981 | actives 0.18% (n = 360,000) | AID 493084 | TRHR cells, calcium flux fluo-8, FDSS agonist mode; note: 0% is about no effect
#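 TRHR-expressing cells loaded with fluo-8 calcium dye; 23 nL library compound pin-transferred, kinetic FDSS fluorescence (Ex 480/Em 530) recorded about 180 s for agonist-induced calcium release, before a 10 nM TRH EC20 addition for potentiator mode.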
# * hit, by the source's call; nt = not tested or not shown. The list is not random: actives were taken first. Their share in the collection is about 4.7%. Cut-off read from the data, not from the text of the source, unless noted: active = activation above about 30%; inactive = the rest.
SMILES,TRHR PAM,D1 antagonist,D1 agonist,D1 potentiator,TRHR ag
CCOC(=O)N1CCN(S(=O)(=O)/C=C/c2ccccc2)CC1,-4,10,1,-8,0
c1ccc(COc2ccc(OCCCN3CCCC3)cc2)cc1,-1,-25,26,-4,1
NC(=O)C1CCN(C2CC(=O)NC2=O)CC1 (stereo not drawn),1,-37*,5,-3,-1
O=C(c1cccs1)c1cn(CCOc2ccc(F)cc2)c2ccccc12,4,29,35*,-5,0
Cc1c(C(=O)N2CCC(C)CC2)c(S(=O)(=O)N2CCN(c3ccc(Cl)cc3)CC2)c(C)n1C,-9,3,3,1,-1
FC(F)C(F)(F)Oc1cccc(-c2n[nH]c(=S)n2Cc2ccccc2)c1,2,-40*,0,4,0
Cc1ccc(C)c(NC(=S)N2CCCC2)c1,10,-65*,0,-1,0
CCCCCn1c(CCCNC(=O)c2ccccc2)nc2ccccc21,-2,-5,1,2,0
Cc1ccc(CNC(=O)c2cc(NS(=O)(=O)c3ccc(C)cc3)ccn2)cc1,3,-32*,-1,3,0
CN(Cc1ccnc2ccccc12)C(=O)C1CCC(=O)N(Cc2ccccc2F)C1 (stereo not drawn),-2,-8,1,-6,0
COC(=O)c1ccc2c(c1)N(CC(=O)Nc1cccc(C(F)(F)F)c1)C(=O)c1ccccc1S2,-3,-3,1,-2,1
N#C/C(=C/c1ccco1)C(N)=S,-5,-5,11,6,-1
CCCN(CCC)C(=O)c1c[nH]c2ccc(S(=O)(=O)N(C)c3ccc(Cl)cc3)cc2c1=O,-3,-10,3,1,1
O=C(COC(=O)CNC(=O)c1cccc([N+](=O)[O-])c1)Nc1ccccc1OC(F)F,34*,-8,4,2,-1
COC(=O)C1=C(C)OC(N)=C(C#N)C1c1ccccc1F (stereo not drawn),-2,-14,0,-9,0
COc1ccc(C2C=C(c3ccccc3)Nc3nc(NC(=O)/C=C/c4ccc(F)cc4)nn32)cc1 (stereo not drawn),0,5,0,-1,-1
CCN1CCN(c2ccc(NC(=O)c3cccc(F)c3)cc2Cl)CC1,2,-36*,7,-6,1
c1ccc(-c2cnc(-c3ccccc3)nc2)cc1,1,1,0,7,1
Fc1ccc(N2CCN(c3nnnn3-c3ccccc3)CC2)cc1,2,-40*,0,3,0
Cc1ccc(C)c(NC(=O)C2CCCN2S(=O)(=O)c2ccc3c(c2)CCCC(=O)N3)c1 (stereo not drawn),2,1,1,-1,0
COc1ccccc1NS(=O)(=O)c1ccc(N/N=C(\C)C(C)C)c([N+](=O)[O-])c1,1,-31*,1,-3,-2
COc1ccc(NC(=O)CSc2nnnn2-c2ccc(OC)cc2)cc1,6,-80*,-3,4,0
CS(=O)(=O)N(Cc1ccc(Cl)cc1)c1ccc(C(=O)Nc2cccnc2)cc1,19,-38*,16,-10,1
COc1cc(OC)c(OC)cc1/C=C/c1nc2cc3ccccc3cc2c(=O)n1-c1ccccc1Br,0,-19,78*,1,13
CC(O)c1cccc(NC(=O)CCCc2ccccc2)c1 (stereo not drawn),-3,3,1,1,3
SMILES,TRHR PAM,D1 antagonist,D1 agonist,D1 potentiator,TRHR ag
COc1ccc(S(=O)(=O)N2c3ccccc3OCC2C)cc1 (stereo not drawn),-2,12,-1,2,0
COc1ccc(Cl)c2sc(NC(=O)c3ccc(S(=O)(=O)N4CCOCC4)cc3)nc12,6,7,5,1,1
Cc1cccc(NC(=O)Nc2ccc3c(c2)CCC3)c1,1,-30*,12,-5,1
CCOc1ccccc1OCCCOc1ccc(C)cc1Cl,-4,-86*,3,-6,1
CCOC(=O)N1CCC(Nc2c(NCCCN(CC)CC)c(=O)c2=O)CC1,4,-7,2,nt,0
O=C(COC(=O)CSc1ccc([N+](=O)[O-])cc1)NCc1cccs1,11,-55*,7,-5,-1
CCN(C(=O)Cn1ncc2c(=O)oc3ccc(C)cc3c21)c1cc(OC)ccc1OC,-8,8,0,0,-2
Cc1cc(CNC(=O)c2cccc([N+](=O)[O-])c2C)c2ccccc2n1,4,-46*,26,-7,0
Clc1ccc2c(c1)C(N1CCNCC1)=Nc1ccccc1O2,8,-71*,20,-6,1
CC1CCc2sc(C(=O)Nc3ccc(N4CCOCC4)cc3)cc2C1 (stereo not drawn),17,-7,4,2,1
CC(=O)OCC1O[C@@H](O[C@@H]2C[C@H]3C(C)(C)[C@H](OC(C)=O)CC[C@]3(C)[C@H]3CC[C@]45C[C@]4(CC[C@H]5[C@@H](C)C[C@@H](O)[C@H](O)C(C)(C)O)[C@@]32C)[C@H](O)[C@@H](O)[C@@H]1O (stereo partly drawn),10,14,334*,19,0
Cc1ccccc1OCC(=O)Nc1ccc(N2CCN(C)CC2)c(Cl)c1,3,-71*,35*,nt,2
c1cncc(Nc2c3ccccc3nc3ccccc23)c1,-11,-31*,3,-15,0
CC(C)(C)c1ccc(-c2noc(CCC(=O)Nc3cccc(Cl)c3)n2)cc1,28,-3,8,1,3
OCC1(Cc2ccccc2F)CCCN(Cc2c(F)ccc(F)c2F)C1 (stereo not drawn),30*,-19,0,-10,0
COCCNC(=O)CN(Cc1ccc2c(c1)OCO2)C(=O)CCC(=O)Nc1nccs1,3,-13,2,-9,1
O=C(COc1ccc(C(=O)c2ccccc2)cc1)NCc1ccc(F)cc1,16,-39*,16,-3,-1
CN1CCS/C1=C/C=C1/SC(=S)N(Cc2ccccc2)C1=O,-11,-1,55*,-12,26
Cn1c(/C(C#N)=C/c2ccc(O)cc2)nc2ccccc21,4,-2,2,0,1
O=C(COC(=O)CCC(=O)c1ccc(F)cc1)Nc1ccccc1,-2,7,0,-1,0
Cc1ccc(-n2nc3c(c2NC(=O)c2ccc(OC(C)C)cc2)CS(=O)C3)cc1 (stereo not drawn),0,-2,2,-6,0
CN(CC1CCCN(CCc2ccccc2F)C1)C(=O)c1ccoc1 (stereo not drawn),1,8,1,3,1
CCNC(=O)COc1ccc(Br)cc1Cl,-3,-13,0,-3,0
COc1ccc(N2C3=[N+](CC2(C)O)c2ccccc2CC3)cc1 (stereo not drawn),-3,-89*,3,-2,0
CCOc1ccc(Nc2cc(C)nc(N3CCOCC3)n2)cc1,-2,-14,1,1,-1

# Compound activity as filed in PubChem BioAssay.
